The results in this text go back to PubChem BioAssay (Tox21).

Test [1] in a line: qHTS assay to identify small molecule agonists of the TGF-beta/Smad signaling pathway (AID 1346859; active means well fitted activation curve with a large enough effect in the signal ratio in the repeat runs, not every such curve was filed as active; the % refers to the signal ratio; further: series mostly up to about 77 µM). The procedure, abridged:
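HEK 293T cells stably carrying a beta-lactamase reporter driven by the Smad binding element were seeded overnight, exposed to DMSO-dissolved compounds for 5 hr at 37 C, 5% CO2, then loaded with FRET substrate for 2 hr at room temperature.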

For test [2], the target named is Thyrotropin-releasing hormone receptor (Homo sapiens) (UniProt P34981). The experiment in a line: qHTS assay to identify small molecule antagonists of the thyrotropin-releasing hormone receptor (TRHR) signaling pathway (AID 1346877; active means well fitted inhibition curve with a large enough effect in the repeat runs, not every such curve was filed as active; further: series mostly up to about 51 µM). The method, boiled down:
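Antagonism is measured as suppression of the calcium response to 1 nM TRH in TRHR-HEK293 cells that have been dye-loaded for 2 h at 37 °C after overnight plating. Each compound is tested at 15 concentrations in triplicate.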

The target is the same in test [3]. Kind of test: qHTS assay to identify small molecule agonists of the thyrotropin-releasing hormone receptor (TRHR) signaling pathway (AID 1346891; calls by dose curve; further: series mostly up to about 58 µM). The procedure, abridged:
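TRHR-expressing HEK293 cells were plated 18 h at 37 °C/5% CO2, loaded with calcium dye 2 h at 37 °C, then given compound in DMSO; fluorescence was read kinetically for 3 min at 1 s intervals.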

Test [4] is described as follows: Human pregnane X receptor (PXR) small molecule agonists, qHTS cell viability counter screen (AID 1346977). Further: nearly all actives have a fitted effect of over 50% in size. The method, boiled down:
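PXR-Luc HepG2 cells in medium with 5% charcoal-stripped FBS were pre-incubated 5hr, then exposed to compounds for 24hr at 37C. Viability was read in the same wells by CellTiter-Fluor fluorescence, reagent added after 23hr with a 1hr incubation.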

Test [5] can be described thus: Caspase-3/7 induction in HepG2 cells by small molecules, qHTS assay (AID 1346978). Further: nearly all actives have a fitted effect of over 15% in size. The procedure, abridged: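 Wild-type HepG2 cells (2,000/well) were settled 5 h at 37 C, 5% CO2, then exposed to compounds in DMSO for 17 h. Caspase-3/7 activity was read by luminescence 30 min after adding Caspase-Glo 3/7 reagent at room temperature.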
A short description of test [6]: Caspase-3/7 induction in CHO-K1 cells by small molecules, qHTS cell viability counter screen (AID 1346979). Further: nearly all actives have a fitted effect of over 35% in size. The procedure, abridged: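 Wild-type CHO-K1 cells were seeded at 1,500 per well, rested 5hr at 37 C, then exposed to compounds in DMSO. After 16hr, CellTiter-Fluor reagent was added and fluorescence read 1hr later as the viability measure.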
Test [7] can be described thus: Caspase-3/7 induction in CHO-K1 cells by small molecules, qHTS assay (AID 1346980). Further: nearly all actives have a fitted effect of over 15% in size. The method, boiled down:
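Wild-type cells were seeded at 1,500 per well and settled 5 hr at 37 C, 5% CO2, then exposed to DMSO-dissolved compounds for 17 hr. Caspase-Glo 3/7 reagent was added, and luminescence was read after 30min at room temperature.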

Test [8] can be described thus: Caspase-3/7 induction in HepG2 cells by small molecules, qHTS cell viability counter screen (AID 1346981). Further: series mostly up to about 92 µM; nearly all actives have a fitted effect of over 30% in size. The procedure, abridged:
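Cell viability is measured as a cytotoxicity counter screen alongside the Caspase-Glo 3/7 readout in identical wells. Wild-type HepG2 cells are treated with test compounds for 16 hr at 37 C before CellTiter-Fluor addition and a 1-hr incubation.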

For test [9], the target named is Nuclear receptor subfamily 1 group I member 2 (Homo sapiens) (UniProt O75469). Kind of test: Human pregnane X receptor (PXR) small molecule agonists, qHTS assay (AID 1346982). Further: nearly all actives have a fitted effect of over 35% in size. The procedure, abridged: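 Cells: HepG2 stably carrying PXR-Luc. Medium held 5% charcoal-stripped FBS. Compounds in DMSO added after 5 hr plating, incubated 24 hr, then luminescence quantified with ONE-Glo.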

Test [10] concerns the target Nuclear receptor subfamily 1 group I member 2 (Rattus norvegicus) (UniProt Q9R1A7). Kind of test: Rat pregnane X receptor (rPXR) activation by small molecules, qHTS assay (AID 1346983). Further: nearly all actives have a fitted effect of over 20% in size. Particulars: rPXR luciferase reporter cells, One-Glo luminescence, 24 h; max activation: hits give high values. The method, boiled down:
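Cell-based rPXR luciferase reporter assay, 2,000 cells per well, rested 5hr at 37 C before compound addition in DMSO, then 24 hr at 37 C. One-Glo reagent was added and luminescence read after 30 min at room temperature.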

Test [11] addresses Nuclear receptor subfamily 1 group I member 2 (Homo sapiens) (UniProt O75469). Kind of test: CYP3A4 induction through human pregnane X receptor (PXR) by small molecules, qHTS assay (AID 1346984). Further: nearly all actives have a fitted effect of over 40% in size. The method, boiled down:
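Quantitative HTS in DPX-2 cells, i.e. HepG2 transfected with PXR response element and CYP3A4-promoter luciferase. Compounds in DMSO incubated 24hr at 37C; then P450-Glo CYP3A4 substrate, 3uM final, 3hr; One-Glo luminescence.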

The target is the same in test [12]. Kind of test: Human pregnane X receptor (PXR) activation by small molecules, qHTS assay (AID 1346985). Further: nearly all actives have a fitted effect of over 40% in size. The procedure, abridged:
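DPX-2 cells (HepG2 co-transfected with a PXR response element and a CYP3A4-promoter luciferase construct) were seeded at 2,000 per well, rested 5 hr at 37C, then exposed to DMSO-dissolved compounds for 24 hr. Activation was read as luciferase luminescence.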

Test [13] has as its target Cytochrome P450 2C9 (Homo sapiens) (UniProt P11712). The experiment in a line: Cytochrome P450 Family 2 Subfamily C Member 9 (CYP2C9) small molecule antagonists: luciferase reporter qHTS assay (AID 1671198). Further: series mostly up to about 120 µM; nearly all actives have a fitted effect of over 50% in size. The method, boiled down: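 CYP2C9 activity was measured with a P450-Glo proluciferin substrate. Enzyme–substrate mix was held with compound for 10 min at room temperature, then NADPH regeneration solution was added for 1 h at 37C. Luciferin product was read as luminescence.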

Test [14] concerns the target Cytochrome P450 1A2 (Homo sapiens) (UniProt P05177). The experiment in a line: Cytochrome P450 Family 1 Subfamily A Member 2 (CYP1A2) small molecule antagonists: luciferase reporter qHTS assay (AID 1671199). Further: nearly all actives have a fitted effect of over 50% in size. Further: potency means the concentration at half of the fitted maximal effect. The method, boiled down:
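Compounds were incubated with CYP1A2 and a luminogenic proluciferin substrate for 10 min at room temperature before the reaction was started with NADPH regeneration solution. After 1 h, detection reagent was added and light output, proportional to CYP activity, was recorded.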

Test [15] deals with Voltage-gated inwardly rectifying potassium channel KCNH2 (Homo sapiens) (UniProt Q12809). The experiment in a line: Human Ether-a-go-go-Related Gene (hERG) channel small molecule antagonists: fluorescence cell-based qHTS assay (AID 1671200).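 Further: hERG-expressing U2OS cells given a thallium stimulus after FluxOR II dye loading; series mostly up to about 77 µM; nearly all actives have a fitted effect of over 50% in size.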 The procedure, abridged: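 U2OS cells expressing the channel were plated at 1000 cells/well, incubated overnight at 37 C, then loaded with FluxOR II thallium-sensitive dye for 1 h at room temperature in the dark, with a further 10 min at room temperature before stimulation.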

The target of test [16] is Cytochrome P450 3A4 (Homo sapiens) (UniProt P08684). Kind of test: Cytochrome P450 Family 3 Subfamily A Member 4 (CYP3A4) small molecule antagonists: luciferase reporter qHTS assay (AID 1671201). The method, boiled down:
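P450-Glo CYP3A4 system with proluciferin substrate; compounds preincubated 10 min RT with enzyme-substrate mix, then NADPH regeneration added for 1 h RT. Detection reagent 20 min, luminescence read as relative luminescence units.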

Test [17] has as its target Cytochrome P450 2D6 (Homo sapiens) (UniProt P10635). The experiment in a line: Cytochrome P450 Family 2 Subfamily D Member 6 (CYP2D6) small molecule antagonists: luciferase reporter qHTS assay (AID 1671196). The method, boiled down:
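Enzyme and proluciferin substrate were first combined with test chemical for 10 min at room temperature. Adding NADPH regeneration solution started a 1 h reaction, stopped with luciferin detection reagent and read by luminescence 20 min later.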

Test [18] deals with Cytochrome P450 2C19 (Homo sapiens) (UniProt P33261). The experiment in a line: Cytochrome P450 Family 2 Subfamily C Member 19 (CYP2C19) small molecule antagonists: luciferase reporter qHTS assay (AID 1671197). Further: nearly all actives have a fitted effect of over 65% in size. Further: potency means the concentration at half of the fitted maximal effect. The procedure, abridged:
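P450-Glo CYP2C19 system: enzyme-substrate mix with compound 10 min at room temperature, then NADPH regeneration solution, 1 h at 37C. Proluciferin-to-luciferin conversion detected by luminescence after 20 min with detection reagent; ketoconazole as positive control.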

Structures are written as SMILES. Unmarked numbers belong to inactive results. Results filed as inconclusive are left out. Calls of active or inactive are those of the source. Unless noted, the call rests on the fitted dose curve; in most records, active means well fitted curve in the direction sought with a large enough effect in the repeat runs; inconclusive means weak or mixed curves; inactive means no such curve, though single readings can be large; an effect the other way counts as inactive or inconclusive.
On the % scale 0 is the no-effect control and ±100 the full control effect.

Cytochrome P450 2C9 (Homo sapiens), sequence (P11712 whole entry, looked up): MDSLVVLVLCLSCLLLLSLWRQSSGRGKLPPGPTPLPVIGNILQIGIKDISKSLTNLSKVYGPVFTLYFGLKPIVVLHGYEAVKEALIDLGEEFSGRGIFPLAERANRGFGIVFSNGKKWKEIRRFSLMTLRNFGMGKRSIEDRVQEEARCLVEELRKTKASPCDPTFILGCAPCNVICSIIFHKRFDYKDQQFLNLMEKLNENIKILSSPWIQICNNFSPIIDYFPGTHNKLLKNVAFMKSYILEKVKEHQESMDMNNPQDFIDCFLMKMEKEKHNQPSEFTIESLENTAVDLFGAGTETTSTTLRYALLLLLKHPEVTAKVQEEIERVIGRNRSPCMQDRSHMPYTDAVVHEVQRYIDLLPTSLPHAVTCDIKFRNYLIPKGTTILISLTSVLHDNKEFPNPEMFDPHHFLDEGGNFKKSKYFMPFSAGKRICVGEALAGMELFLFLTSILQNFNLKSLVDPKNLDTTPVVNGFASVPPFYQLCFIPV
Cytochrome P450 1A2 (Homo sapiens), sequence (P05177 whole entry, looked up): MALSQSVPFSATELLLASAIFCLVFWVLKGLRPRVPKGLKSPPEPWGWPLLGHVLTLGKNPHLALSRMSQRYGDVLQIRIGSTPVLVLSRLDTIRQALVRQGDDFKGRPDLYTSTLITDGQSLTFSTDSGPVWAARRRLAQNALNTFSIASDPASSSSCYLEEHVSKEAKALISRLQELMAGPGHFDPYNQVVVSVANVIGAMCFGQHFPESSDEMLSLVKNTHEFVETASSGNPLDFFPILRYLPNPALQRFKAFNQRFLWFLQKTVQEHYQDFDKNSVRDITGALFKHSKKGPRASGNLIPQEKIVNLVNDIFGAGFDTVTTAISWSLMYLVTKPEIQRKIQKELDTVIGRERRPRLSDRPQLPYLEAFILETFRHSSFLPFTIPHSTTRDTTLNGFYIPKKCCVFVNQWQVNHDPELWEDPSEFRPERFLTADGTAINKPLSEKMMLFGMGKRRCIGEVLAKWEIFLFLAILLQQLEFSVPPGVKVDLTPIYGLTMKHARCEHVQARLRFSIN
Cytochrome P450 2D6 (Homo sapiens), sequence (P10635 whole entry, looked up): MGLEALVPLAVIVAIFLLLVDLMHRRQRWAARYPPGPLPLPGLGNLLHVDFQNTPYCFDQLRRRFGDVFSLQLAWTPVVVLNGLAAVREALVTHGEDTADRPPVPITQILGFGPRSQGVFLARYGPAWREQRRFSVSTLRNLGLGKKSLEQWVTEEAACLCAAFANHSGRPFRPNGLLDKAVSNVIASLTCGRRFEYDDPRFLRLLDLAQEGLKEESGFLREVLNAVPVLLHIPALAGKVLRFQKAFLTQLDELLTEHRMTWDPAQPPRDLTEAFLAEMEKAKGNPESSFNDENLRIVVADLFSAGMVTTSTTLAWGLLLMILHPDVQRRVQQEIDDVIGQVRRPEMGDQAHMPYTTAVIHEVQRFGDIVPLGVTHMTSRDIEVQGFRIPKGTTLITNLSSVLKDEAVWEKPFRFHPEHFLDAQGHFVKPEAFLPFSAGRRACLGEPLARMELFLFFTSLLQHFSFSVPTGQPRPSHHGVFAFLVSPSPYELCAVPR
Cytochrome P450 2C19 (Homo sapiens), sequence (P33261 whole entry, looked up): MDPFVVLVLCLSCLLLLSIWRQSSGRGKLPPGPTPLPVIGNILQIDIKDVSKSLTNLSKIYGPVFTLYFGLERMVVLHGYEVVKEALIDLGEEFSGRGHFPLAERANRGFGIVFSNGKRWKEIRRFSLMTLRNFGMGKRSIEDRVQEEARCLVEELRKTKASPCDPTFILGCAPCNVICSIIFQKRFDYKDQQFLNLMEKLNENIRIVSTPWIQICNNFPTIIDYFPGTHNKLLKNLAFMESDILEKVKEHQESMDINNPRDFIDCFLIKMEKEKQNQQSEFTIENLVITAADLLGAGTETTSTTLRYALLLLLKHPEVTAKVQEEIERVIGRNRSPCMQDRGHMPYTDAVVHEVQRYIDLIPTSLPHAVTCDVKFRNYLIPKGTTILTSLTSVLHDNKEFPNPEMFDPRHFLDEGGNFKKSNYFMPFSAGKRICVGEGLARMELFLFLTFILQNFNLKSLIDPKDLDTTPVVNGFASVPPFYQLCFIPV
Nuclear receptor subfamily 1 group I member 2 (Homo sapiens), sequence (O75469 whole entry, looked up): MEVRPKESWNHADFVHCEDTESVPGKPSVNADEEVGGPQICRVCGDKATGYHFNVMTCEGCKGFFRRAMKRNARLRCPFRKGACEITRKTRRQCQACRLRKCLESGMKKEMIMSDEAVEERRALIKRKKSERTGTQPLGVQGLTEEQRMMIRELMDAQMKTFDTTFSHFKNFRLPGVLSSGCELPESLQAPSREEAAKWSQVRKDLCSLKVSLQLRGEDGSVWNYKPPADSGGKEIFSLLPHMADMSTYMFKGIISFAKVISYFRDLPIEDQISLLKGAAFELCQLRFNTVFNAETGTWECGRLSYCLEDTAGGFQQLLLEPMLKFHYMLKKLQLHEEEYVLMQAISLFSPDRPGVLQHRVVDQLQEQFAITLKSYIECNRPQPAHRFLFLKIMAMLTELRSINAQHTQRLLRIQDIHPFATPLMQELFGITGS
Nuclear receptor subfamily 1 group I member 2 (Rattus norvegicus), sequence (Q9R1A7 whole entry, looked up): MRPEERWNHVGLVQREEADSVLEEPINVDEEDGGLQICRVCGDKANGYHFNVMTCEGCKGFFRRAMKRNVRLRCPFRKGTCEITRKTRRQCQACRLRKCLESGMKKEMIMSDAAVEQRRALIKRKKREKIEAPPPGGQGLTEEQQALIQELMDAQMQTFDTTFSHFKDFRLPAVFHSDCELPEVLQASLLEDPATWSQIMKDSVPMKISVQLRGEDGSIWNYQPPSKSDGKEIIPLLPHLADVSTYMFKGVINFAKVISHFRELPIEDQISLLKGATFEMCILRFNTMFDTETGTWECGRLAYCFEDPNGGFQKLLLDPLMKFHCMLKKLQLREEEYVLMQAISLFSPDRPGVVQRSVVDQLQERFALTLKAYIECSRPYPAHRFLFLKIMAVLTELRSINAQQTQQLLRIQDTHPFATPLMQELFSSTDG
Voltage-gated inwardly rectifying potassium channel KCNH2 (Homo sapiens), sequence (Q12809 whole entry, looked up): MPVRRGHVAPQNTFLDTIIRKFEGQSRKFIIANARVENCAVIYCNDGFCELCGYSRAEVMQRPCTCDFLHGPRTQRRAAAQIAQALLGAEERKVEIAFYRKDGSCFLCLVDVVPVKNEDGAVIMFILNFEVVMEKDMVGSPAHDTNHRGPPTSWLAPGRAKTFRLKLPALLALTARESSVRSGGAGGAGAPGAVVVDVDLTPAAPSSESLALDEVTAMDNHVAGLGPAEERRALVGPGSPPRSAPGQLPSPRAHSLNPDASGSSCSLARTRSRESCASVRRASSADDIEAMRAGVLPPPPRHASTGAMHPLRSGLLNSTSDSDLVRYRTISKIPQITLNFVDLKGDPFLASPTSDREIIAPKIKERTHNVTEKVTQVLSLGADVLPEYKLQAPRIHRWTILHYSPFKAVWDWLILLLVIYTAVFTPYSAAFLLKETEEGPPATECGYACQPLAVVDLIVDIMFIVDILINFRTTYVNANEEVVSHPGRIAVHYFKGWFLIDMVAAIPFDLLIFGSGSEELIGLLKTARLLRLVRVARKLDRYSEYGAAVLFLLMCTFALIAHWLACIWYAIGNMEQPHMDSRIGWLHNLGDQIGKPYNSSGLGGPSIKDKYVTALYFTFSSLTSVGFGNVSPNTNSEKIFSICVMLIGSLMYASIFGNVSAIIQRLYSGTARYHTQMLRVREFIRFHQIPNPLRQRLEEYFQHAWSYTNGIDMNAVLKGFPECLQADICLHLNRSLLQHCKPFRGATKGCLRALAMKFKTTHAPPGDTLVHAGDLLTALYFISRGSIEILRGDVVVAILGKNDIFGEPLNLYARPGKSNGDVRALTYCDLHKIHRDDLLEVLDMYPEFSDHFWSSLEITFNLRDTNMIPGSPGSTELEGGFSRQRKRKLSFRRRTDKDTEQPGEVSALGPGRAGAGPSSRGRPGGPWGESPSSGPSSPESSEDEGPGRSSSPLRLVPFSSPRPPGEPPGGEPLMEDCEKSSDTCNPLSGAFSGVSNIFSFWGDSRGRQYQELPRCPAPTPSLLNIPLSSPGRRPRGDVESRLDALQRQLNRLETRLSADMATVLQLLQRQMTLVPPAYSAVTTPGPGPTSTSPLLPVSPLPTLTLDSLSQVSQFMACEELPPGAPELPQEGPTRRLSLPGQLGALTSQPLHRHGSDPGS
Thyrotropin-releasing hormone receptor (Homo sapiens), sequence (P34981 whole entry, looked up): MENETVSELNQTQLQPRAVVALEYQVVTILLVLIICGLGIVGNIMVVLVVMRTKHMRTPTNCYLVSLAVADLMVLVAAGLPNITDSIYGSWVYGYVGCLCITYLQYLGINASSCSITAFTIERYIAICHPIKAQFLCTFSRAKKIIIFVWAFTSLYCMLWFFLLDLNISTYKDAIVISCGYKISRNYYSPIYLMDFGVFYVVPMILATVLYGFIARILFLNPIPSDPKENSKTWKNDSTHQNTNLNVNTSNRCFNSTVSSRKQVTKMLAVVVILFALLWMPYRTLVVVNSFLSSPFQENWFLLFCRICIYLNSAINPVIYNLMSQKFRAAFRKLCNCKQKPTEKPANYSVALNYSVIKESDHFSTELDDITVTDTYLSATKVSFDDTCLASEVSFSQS
Cytochrome P450 3A4 (Homo sapiens), sequence (P08684 whole entry, looked up): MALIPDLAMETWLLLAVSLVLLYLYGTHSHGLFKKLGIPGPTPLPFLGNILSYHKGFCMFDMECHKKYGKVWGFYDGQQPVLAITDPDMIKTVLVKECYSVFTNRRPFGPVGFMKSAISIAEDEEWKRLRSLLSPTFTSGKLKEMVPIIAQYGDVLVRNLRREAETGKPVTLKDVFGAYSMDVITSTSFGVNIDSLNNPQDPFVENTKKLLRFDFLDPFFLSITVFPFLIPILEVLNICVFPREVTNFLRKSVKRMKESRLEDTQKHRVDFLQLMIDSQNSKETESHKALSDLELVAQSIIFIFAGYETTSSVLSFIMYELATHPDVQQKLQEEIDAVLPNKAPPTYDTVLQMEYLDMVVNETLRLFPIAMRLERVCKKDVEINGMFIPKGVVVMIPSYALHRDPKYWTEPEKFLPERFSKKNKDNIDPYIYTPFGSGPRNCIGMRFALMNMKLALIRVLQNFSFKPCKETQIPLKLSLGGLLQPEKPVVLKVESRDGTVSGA

Take `C=CCN1CCc2nc(N)sc2CC1`: the compound was called inactive in test [1], in test [2], in test [4], in test [5], in test [7] and in [8]. Further, the call in test [11] and in [12] was inactive. For the same compound, the Potency result in test [3], in test [6], in test [9], in [13], in test [14] and in [15] was “inactive” in each case. In addition, in [16], the Potency result was “inactive”. Besides, the max activation in test [10] was -4.96%.
Regarding `CCCCCCC(O)CO` (stereo not drawn), the compound was called inactive in test [1], in [2], in [4], in [5], in test [7] and in test [8]. The Potency entry in [3], in [6], in test [9], in [17], in test [18] and in test [13] was “inactive” in each case. Also, the Potency entry in test [15] and in test [16] was “inactive” in each case.
On to `CC(C)(C)C(=O)NCCCC(=O)O`, for which the outcome in test [1], in [2], in test [4], in test [5], in [7] and in [8] was inactive. In addition, the call in [11] and in test [12] was inactive. Moreover, the Potency entry in test [3], in test [6], in [9], in [17], in [18] and in test [13] was “inactive” in each case. Moreover, the Potency entry in test [14], in test [15] and in [16] was “inactive” throughout. Moreover, the max activation in [10] was -1.4%.
On to `CCCc1ncc(C(=O)O)s1`, for which the compound was classed as inactive in [1], in test [2], in test [4], in test [5], in [7] and in test [8]. Moreover, the Potency result in [3], in test [6], in [9], in [17], in test [18] and in test [13] was “inactive” in each case. Besides, the Potency entry in [15] and in test [16] was “inactive” in each case.
For `CCCCCCCCCCCCCCBr`, the result in test [1], in test [2], in [4], in test [5], in [7] and in [8] was inactive. For the same compound, the Potency result in [3], in test [6], in test [9], in test [17], in test [18] and in test [13] was “inactive” each time. The Potency result in test [14], in [15] and in test [16] was “inactive” in each case.
With `O=C(O)P(=O)(O)O`, the outcome in test [1], in [2], in test [4], in test [5], in test [7] and in [8] was inactive. Also, the compound was called inactive in test [11] and in test [12]. Moreover, the Potency entry in [3], in test [6], in test [9], in test [17], in test [18] and in test [13] was “inactive” throughout. Also, the Potency result in test [14], in test [15] and in test [16] was “inactive” in each case. Besides, in test [10], the max activation is -4.52%.
Regarding `CCCc1ccc(O)c(OC)c1`, the compound was classed as inactive in test [1], in test [2], in test [4], in [5], in test [7] and in [8]. In addition, the Potency result in test [3], in test [6], in test [9], in test [17], in test [18] and in test [13] was “inactive” each time. The Potency result in test [15] and in test [16] was “inactive” each time. Moreover, the Potency in [14] is 31.7 µM (active).
As to `Cc1cc(O)c(Cl)cc1C`, the compound was classed as inactive in test [1], in test [2], in [4], in test [5], in [7] and in [8]. In addition, the Potency result in [3], in [6], in test [9], in test [17], in test [13] and in test [15] was “inactive” in each case. In test [18], the Potency was 71 µM (active).
